Where a name gives a salt, the structure may show the parent alone. Values without a mark were called inactive.

The test relates to Plasmodium falciparum NF54/iGP1_RE9H ulg8 stage V gametocytes. The test is described as follows: gametocyte viability (luciferase signal relative to DMSO control) (% of DMSO control); higher = less gametocytocidal activity, active = 50 or less. Particulars: exposure time: 72 h. The method, then:
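Synchronous P. falciparum NF54/iGP1_RE9H ulg8 mature stage V gametocytes (day 12) were exposed to Cayman Epigenetics Screening Library compounds at 10 µM or 1 µM for 72 h at 37 °C. Viability was read as RE9H luciferase bioluminescence, normalised to DMSO plate controls (100%); 50 µM methylene blue was the positive control.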

For the compound `Nc1ccccc1NC(=O)c1cnccn1`, the gametocyte viability (concentration: 1 µM) is 96.3 and the gametocyte viability (concentration: 10 µM) is 89.4.

In the case of `CCOC(=O)Nc1cc(-c2ccc(C)c(NS(C)(=O)=O)c2)nn2c(C)nnc12` [Bromosporine], the gametocyte viability is, setting by setting: (concentration: 1 µM) 86.5; (concentration: 10 µM) 83.1.

Take `O=C(/C=C/c1cccc(C(=O)NO)c1)NO`: the gametocyte viability (concentration: 1 µM) was 89.2 and the gametocyte viability (concentration: 10 µM) was 75.4.

On to `Nc1nccc2c1ncn2C1C=C(CO)C(O)C1O` (stereo unspecified) [3-Deazaneplanocin A], for which the gametocyte viability is, setting by setting: (concentration: 1 µM) 88.8; (concentration: 10 µM) 88.1.

Regarding `COc1cc(O)c2c(c1)oc(=O)c1c3cc(O)c(O)cc3oc21` [Wedelolactone], the gametocyte viability runs as follows: (concentration: 1 µM) 89.6; (concentration: 10 µM) 81.5.

Regarding `CN(C)c1ccc(C(=O)NCCCCCCC(=O)NO)cc1`, the gametocyte viability runs as follows: (concentration: 1 µM) 83.7; (concentration: 10 µM) 50.5.

On to `Cc1cc(C)cc(C(=O)NOCCCCCC(=O)NO)c1`, for which the gametocyte viability is 92.1 (concentration: 1 µM) and 64.9 (concentration: 10 µM).

Take `CN(C)c1ccc(C(=O)NCCCCCC(=O)NO)cc1`: the gametocyte viability runs as follows: (concentration: 1 µM) 76.2; (concentration: 10 µM) 52.

For `CCN(c1cc(-c2ccc(CN3CCOCC3)cc2)cc(C(=O)NCc2c(C)cc(C)[nH]c2=O)c1C)C1CCOCC1`, the gametocyte viability runs as follows: (concentration: 1 µM) 95.1; (concentration: 10 µM) 93.

As to `COc1cc2c(NC3CCN(C)CC3)nc(N3CCCN(C)CC3)nc2cc1OCCCN(C)C`, the gametocyte viability was 89.8 (concentration: 1 µM) and 84 (concentration: 10 µM).

`CCCCCCCCOC(=O)C(O)CCC(=O)O` (stereo not drawn) [Octyl-α-hydroxyglutarate]: the gametocyte viability is 92.4 (concentration: 1 µM) and 95.4 (concentration: 10 µM).

`NC(=O)[C@H](CCCN=C(N)CCl)NC(=O)c1ccccc1` [Cl-Amidine (hydrochloride)]: the gametocyte viability is, setting by setting: (concentration: 1 µM) 104; (concentration: 10 µM) 98.5.

For the compound `O=C(O)c1ccc(O)c2ncccc12`, the gametocyte viability is, setting by setting: (concentration: 1 µM) 90.6; (concentration: 10 µM) 84.3.

`O=c1[nH]c(=S)[nH]c(-c2ccccc2)c1Cc1c(O)ccc2ccccc12` [SIRT1/2 Inhibitor IV]: the gametocyte viability by setting is: (concentration: 1 µM) 84.7; (concentration: 10 µM) 87.5.

For `COc1cc(Br)c(Nc2nc(-c3c(C)nc4ncccn34)cs2)c(Br)c1`, the gametocyte viability was 94.5 (concentration: 1 µM) and 93.6 (concentration: 10 µM).

`CC(=O)Nc1ccc(NC(=S)NC(=O)c2ccc(C(C)(C)C)cc2)cc1` [Tenovin-1]: the gametocyte viability by setting is: (concentration: 1 µM) 81.3; (concentration: 10 µM) 81.9.

In the case of `COc1nnc2ccc(N3CCC(c4ccc(OCCN5CCN(C)C(=O)[C@H]5C)cc4)CC3)nn12`, the gametocyte viability (concentration: 1 µM) is 93.3 and the gametocyte viability (concentration: 10 µM) was 90.3.

In the case of `O=C(NC[C@H](O)CN1CCc2ccccc2C1)c1ccnc(NC2CCC2)c1`, the gametocyte viability was 80.7 (concentration: 1 µM) and 79.5 (concentration: 10 µM).

On to `CCCCOc1ccc(CC(=O)NO)cc1` [Bufexamac], for which the gametocyte viability is 85 (concentration: 1 µM) and 94.8 (concentration: 10 µM).

Turning to `O=C(O)c1ccc(CN2CCC(CN[C@@H]3C[C@H]3c3ccccc3)CC2)cc1`, the gametocyte viability was 86.7 (concentration: 1 µM) and 88.4 (concentration: 10 µM).

On to `O=C(NCC(=O)N1CCCC1)Nc1ccc2cnccc2c1`, for which the gametocyte viability runs as follows: (concentration: 1 µM) 91.7; (concentration: 10 µM) 93.4.

For the compound `Nc1cc(F)ccc1NC(=O)/C=C/c1cnn(C/C=C/c2ccccc2)c1`, the gametocyte viability was 98 (concentration: 1 µM) and 91.8 (concentration: 10 µM).

`Cn1cc(C(=O)Nc2ccc3c(c2)OCCO3)c2ccccc2c1=O`: the gametocyte viability is 82.7 (concentration: 1 µM) and 79.9 (concentration: 10 µM).

In the case of `Cc1ccc(NC2=CC(=O)c3sc(C)nc3C2=O)cc1` [Ryuvidine], the gametocyte viability by setting is: (concentration: 1 µM) 59.2; (concentration: 10 µM) 19.2 (active).

In the case of `C#CCC(CCCCCC)C(=O)O` (stereo unspecified) [2-hexyl-4-Pentynoic Acid], the gametocyte viability (concentration: 1 µM) is 89.2 and the gametocyte viability (concentration: 10 µM) was 95.4.

As to `O=C(CCCCCCSc1ccc2ccccc2c1)NO`, the gametocyte viability by setting is: (concentration: 1 µM) 84.8; (concentration: 10 µM) 84.6.

For `COc1ccccc1C(=O)Nc1cc2c(cc1N1CCCC1)n(C)c(=O)n2C`, the gametocyte viability reads like this: (concentration: 1 µM) 79.5; (concentration: 10 µM) 65.1.

With `O=C(NN=Cc1c(O)ccc2ccccc12)c1ccncc1`, the gametocyte viability (concentration: 1 µM) was 84.7 and the gametocyte viability (concentration: 10 µM) was 65.4.

`CCCC(CCC)C(=O)O` [Valproic Acid (sodium salt)]: the gametocyte viability by setting is: (concentration: 1 µM) 86.9; (concentration: 10 µM) 86.4.

Take `O=C(c1cncc(Br)c1)N1CCC(N2CCCC2)CC1`: the gametocyte viability (concentration: 1 µM) is 86.5 and the gametocyte viability (concentration: 10 µM) was 91.4.

Regarding `Cn1cccc1C(=O)N1CCc2cc(C(=O)NO)ccc2C1` [HDAC6 Inhibitor], the gametocyte viability (concentration: 1 µM) is 87 and the gametocyte viability (concentration: 10 µM) was 91.2.

For the compound `Cc1[nH]c2ccccc2c1CCNCc1ccc(/C=C/C(=O)NO)cc1` [Panobinostat], the gametocyte viability by setting is: (concentration: 1 µM) 60.2; (concentration: 10 µM) 61.4.

Take `O=C(CCl)Nc1ccc(S(=O)(=O)c2ccc(NC(=O)CCl)cc2)cc1`: the gametocyte viability (concentration: 1 µM) was 78.5 and the gametocyte viability (concentration: 10 µM) is 45 (active).

Values taken from the supplement of paper PMC12297408.
